In the library only some 3.4% were active in any assay of this set; here they are far more common.
FBW7 act: FBW7 E3 ligase activators, primary screen, biochemical, AlphaScreen, human | F-box/WD repeat-containing protein 7 (Homo sapiens), Q969H0 | AlphaScreen FBW7–phospho-cyclin E peptide binding, activator screen | normalized activity (activation), % at 26.1 µM | hit rate 0.13% among 650,000 | AID 1259310, 2017; in the data active = normalized activity above about 1.9%;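 note: purified mutant Fbw7 with reduced substrate affinity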
Target sequence (Q969H0 whole entry, looked up): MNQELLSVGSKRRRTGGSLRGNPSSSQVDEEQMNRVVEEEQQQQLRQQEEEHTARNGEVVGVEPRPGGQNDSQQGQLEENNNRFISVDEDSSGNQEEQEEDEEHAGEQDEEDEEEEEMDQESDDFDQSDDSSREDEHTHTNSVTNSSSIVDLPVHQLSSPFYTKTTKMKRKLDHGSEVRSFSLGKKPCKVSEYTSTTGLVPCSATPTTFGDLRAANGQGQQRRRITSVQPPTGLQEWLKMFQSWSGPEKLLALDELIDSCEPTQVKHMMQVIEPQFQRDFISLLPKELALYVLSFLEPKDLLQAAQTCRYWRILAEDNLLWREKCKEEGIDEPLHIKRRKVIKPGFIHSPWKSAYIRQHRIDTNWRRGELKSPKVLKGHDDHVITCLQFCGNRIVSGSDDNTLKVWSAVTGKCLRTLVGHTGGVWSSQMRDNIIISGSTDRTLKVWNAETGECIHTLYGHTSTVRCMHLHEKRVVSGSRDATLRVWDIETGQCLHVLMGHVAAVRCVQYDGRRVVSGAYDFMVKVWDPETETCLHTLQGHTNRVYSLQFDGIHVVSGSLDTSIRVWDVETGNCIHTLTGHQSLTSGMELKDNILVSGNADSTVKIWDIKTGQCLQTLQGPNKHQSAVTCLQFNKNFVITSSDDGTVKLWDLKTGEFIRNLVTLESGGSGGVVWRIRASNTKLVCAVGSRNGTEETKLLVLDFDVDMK
TEAD-YAP block: TEAD-YAP interaction inhibition, primary screen, TEAD-YAP interaction inhibitor project, luminescence, HEK-TIYL cells; AID 1259422, 2018; TEAD-Gal4/YAP UAS-luciferase luminescence; inhibition, % at 9.12 µM; hit rate 1.4% among 640,000; in the data active = inhibition above about 32%
GPR151 ag: activators of human GPR151, primary screen, cell-based, PathHunter beta-arrestin, luminescence; G-protein coupled receptor 151 (Homo sapiens), Q8TDV0; PathHunter beta-arrestin GPR151 cells; activation, % at 11.2 µM; hit rate 1% among 650,000; AID 1508602, 2020; in the data active = activation above about 4.9%
MITF primary: MITF inhibitors, primary screen, biochemical, AlphaScreen, human; Microphthalmia-associated transcription factor (Homo sapiens), O75030; AlphaScreen MITF homodimerization, bead proximity signal; inhibition, % at 2.6 µM; hit rate 0.91% among 650,000; in the data active = inhibition above about 50%
MITF confirm: MITF inhibitors, retest of hits, confirmation, biochemical, AlphaScreen, triplicate | inhibition, % at 2.6 µM | shares compounds with MITF primary | AlphaScreen MITF homodimerization, biotin/His-MITF beads | AID 1259372, 2018 | hit rate 16% among 4,700;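 active = inhibition above a cutoff derived from the DMSO control wells, cut at about 28% in these data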;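 note: inhibitors lower the bead chemiluminescence by keeping MITF from dimerizing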
AlphaScreen DR: AlphaScreen optical interference compounds, dose response, counter-screen, biochemical, HTS. shares compounds with MITF primary. hit rate 6% among 480. AlphaScreen optical interference counterscreen, cell-free. AID 1259373, 2018. IC50, µM; call rule not given here
AlphaScreen intf2: AlphaScreen optical interference compounds, counter-screen for MITF inhibitor project, biochemical, triplicate. shares compounds with MITF primary. LysRS AlphaScreen counterscreen, signal interference. inhibition, % at 2.6 µM. hit rate 7.6% among 4,700. AID 1259376, 2018;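 active = inhibition above a cutoff derived from the DMSO control wells, cut at about 30% in these data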
GPR151 confirm: GPR151 activators, triplicate retest, confirmation, cell-based, PathHunter beta-arrestin, luminescence | shares compounds with GPR151 ag | GPR151 PathHunter beta-arrestin cells, 90 min; % of EA-reagent control over plate median | activation, % at 11.2 µM | 6,700 tested, under 10 active | AID 1508609, 2020;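 active = mean percent activation across replicates above the confirmation screen cutoff of 4.91%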
GPR119 counter: GPR119 activators in beta-arrestin cells, counter-screen for GPR151 activator project, cell-based, PathHunter beta-arrestin, luminescence, triplicate; activation, % at 11.2 µM; shares compounds with GPR151 ag; hit rate 0.3% among 6,700; AID 1508611, 2020; 90 min; 0 = compound-well median, 100 = enzyme-acceptor control;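 active = mean percent activation in the counterscreen above 29.09%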;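 note: counterscreen on off-target GPR119 to flag nonselective hits from the GPR151 activator screen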
Each line names hits and unclear results; the compound was inactive in the other large screens (follow-up assays come after a bar, where shown).

COc1ccc(OC)c(CN2CCN(Cc3ccc(C)cc3)CC2)c1	GPR151 ag 5.5, MITF primary 83.3 | MITF confirm inactive | AlphaScreen intf2 inactive | GPR151 confirm inactive | GPR119 counter inactive
CN(C(=O)CCN1C(=O)c2ccccc2C1=O)C1CCCCC1	none
COc1cc(C(=O)N2N=C(c3ccc4ccccc4c3)CC2c2ccccc2)cc(OC)c1OC (stereo not drawn)	none
COc1ccccc1/C=C/CN1CCN(Cc2ccc3c(c2)OCO3)CC1	GPR151 ag 6.1, MITF primary 69.4 | MITF confirm inactive | AlphaScreen intf2 inactive | GPR151 confirm inactive | GPR119 counter inactive
Cc1ccc(-c2nc3ccccc3[nH]2)s1	none
CCOc1ccc(S(=O)(=O)NC2CC2)cc1	none
O=S1(=O)CC(O)C(N(CCO)C(=S)Nc2ccccc2)C1 (stereo not drawn)	none
O=C(Nc1c2c(nn1-c1ccc(F)cc1)CS(=O)C2)c1ccc(Cl)cc1Cl (stereo not drawn)	none
COc1ccc(OC)c(CN2CCN(Cc3ccc(SC)cc3)CC2)c1	MITF primary 76 | MITF confirm inactive | AlphaScreen intf2 inactive
COc1ccc(CN2CCCCC2)c(OC)c1OC	none
O=C(CN1CCSCC1)N/N=C/c1cccnc1	MITF primary 51 | MITF confirm inactive | AlphaScreen intf2 inactive
CCN1CCN(CCOc2cc(C)ccc2C)CC1	GPR151 ag 16.8, MITF primary 64.5 | MITF confirm inactive | AlphaScreen intf2 inactive | GPR151 confirm inactive | GPR119 counter inactive
Clc1cc2c(c3ncccc13)OCN(CCCN1CCOCC1)C2	GPR151 ag 5.2, MITF primary 92.0 | MITF confirm 102.3 | AlphaScreen intf2 100.3 | GPR151 confirm inactive | GPR119 counter inactive
CCOC(=O)c1c(NC(=O)CSc2nnc(CNC(=O)COc3ccccc3)n2C2CCCCC2)sc2c1CCCC2	none
CCc1cc(OCCCCN2CCNCC2)ccc1Cl	GPR151 ag 6.4, MITF primary 54.4 | MITF confirm inactive | AlphaScreen intf2 inactive | GPR151 confirm inactive | GPR119 counter inactive
CC(=O)N1CCc2c(sc(NC(=O)c3ccccc3Cl)c2C#N)C1	none
CC(=O)c1cccc(-c2nc(NCCOc3ccccc3)c3ncn(Cc4ccc(C(F)(F)F)cc4)c3n2)c1	none
CCOc1ccccc1CN1CCC(N2CCCC2)CC1	GPR151 ag 9.2, MITF primary 56.0 | MITF confirm inactive | AlphaScreen intf2 inactive | GPR151 confirm inactive | GPR119 counter inactive
CCN(CCN(C)C)Cc1ccc(F)c(Br)c1	none
Cc1ccc(NC(=O)C(Cc2c[nH]c3ccccc23)NC(=O)OC(C)(C)C)cc1 (stereo not drawn)	MITF primary 62 | MITF confirm inactive | AlphaScreen intf2 inactive
O=C1Nc2ccc(S(=O)(=O)NCc3ccccc3)cc2C1=O	GPR151 ag 6.1, MITF primary 78.9 | MITF confirm 57.5 | AlphaScreen DR inactive | AlphaScreen intf2 inactive | GPR151 confirm inactive | GPR119 counter inactive
CC(=O)c1ccccc1OCCCCN1CCN(C)CC1	MITF primary 81.7 | MITF confirm inactive | AlphaScreen intf2 inactive
O=C(CS(=O)(=O)c1ccccc1)Nc1nc(-c2ccc3ccccc3c2)cs1	none
C=CCSc1nc(N)c2c3c(sc2n1)CN(Cc1ccccc1)CC3	none
CCOC(=O)c1c(C)n(C)c2ccc(OCC(O)CN(CC)CC)cc12 (stereo not drawn)	none
FC(F)(F)c1cccc(OCCCCNCCN2CCOCC2)c1	GPR151 ag 5.8, MITF primary 65.1 | MITF confirm inactive | AlphaScreen intf2 inactive | GPR151 confirm inactive | GPR119 counter inactive
O=c1c(Nc2cccc(Cl)c2)c(-c2ccccc2)c1=O	none
CCOC(=O)N1CC(=O)Nc2ccccc2S1(=O)=O	GPR151 ag 10.6, MITF primary 66.4 | MITF confirm inactive | AlphaScreen intf2 inactive | GPR151 confirm inactive | GPR119 counter inactive
COc1ccc(F)c(CN2CCC(n3nccc3NC(=O)C3CCCC3)CC2)c1	none
O=C(CNCc1cccnc1)Nc1ccc2c(c1)OCO2	MITF primary 59 | MITF confirm inactive | AlphaScreen intf2 inactive
CC1CCC(C(C)C)C(OC(=O)CN2C(=O)C3C4c5ccccc5C(c5ccccc54)C3C2=O)C1 (stereo not drawn)	none
O=C(NC1CC1)c1ccc(-c2nc(NCCOc3ccccc3)c3ncn(-c4ccccc4)c3n2)cc1	none
Clc1cc(N2CCCCC2)nc(N2CCCCC2)n1	none
Cc1cccc(C(=O)Nc2c3c(nn2-c2ccc(F)cc2)CSC3)c1	MITF primary 53 | MITF confirm 35 | AlphaScreen DR inactive | AlphaScreen intf2 inactive
CCOc1ccc(CN2CCCC(C(=O)N3CCCC3)C2)cc1 (stereo not drawn)	MITF primary 68 | MITF confirm inactive | AlphaScreen intf2 inactive
CCOC(=O)N1CCN(C(=O)C2CCN(C/C(C)=C/c3ccccc3)CC2)CC1	GPR151 ag 6.6, MITF primary 57.9 | MITF confirm inactive | AlphaScreen intf2 inactive | GPR151 confirm inactive | GPR119 counter inactive
Cc1ccccc1OCCOCCn1cnc2ccccc21	GPR151 ag 4.9, MITF primary 71.9 | MITF confirm inactive | AlphaScreen intf2 inactive | GPR151 confirm inactive | GPR119 counter inactive
CCOc1ccccc1CN1CCN(Cc2cc(F)cc(F)c2)CC1CCO (stereo not drawn)	none
CN(C)C(=O)c1cnccc1Nc1ccc(C(=O)NCC(O)C(=O)N2CCOCC2)cc1 (stereo not drawn)	none
Cc1nc2c(C(=O)NC3CCCC3)cnn2c(C)c1Cc1ccccc1Cl	none
Fc1ccccc1-c1cc(NCCCn2ccnc2)nc(-c2ccncc2)n1	GPR151 ag 7.5, MITF primary 61.9 | MITF confirm 34.4 | AlphaScreen intf2 40.8 | GPR151 confirm inactive | GPR119 counter inactive
O=C(O)c1cc(N=Cc2ccco2)ccc1O	GPR151 ag 5.0, MITF primary 51.4 | MITF confirm 81.0 | AlphaScreen DR inactive | AlphaScreen intf2 inactive | GPR151 confirm inactive | GPR119 counter inactive

From PubChem
